High-throughput results from PubChem BioAssay.
HT1080-NT tox – qHTS for induction of synthetic lethality in tumor cells producing 2HG: qHTS for the HT-1080-NT fibrosarcoma cell line; 1.6% of 360,000 active; AID 686970, 2013; Potency, µM (top dose mostly 46.1 µM), for inactives: at the top dose activity, negative = less viability, most hits filed as cytotoxic; HT-1080-NT fibrosarcoma viability, CellTiter-Glo ATP luminescence, 48 h;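 also: NT is the 2HG producing partner of a matched IDH1 knockdown line; potency is read from the fitted curve at half-maximal effect; 0% = DMSO-treated cells and -100% = media-only wells without cells; nearly all actives have a fitted effect of over 55% in size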
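A 48-hour cytotoxicity screen used HT-1080-NT cells plated 2 hours before compound delivery. ATP-based CellTiter-Glo luminescence measured viability, normalized to DMSO and no-cell controls.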
HT1080 IDH1KD tx – qHTS for induction of synthetic lethality in tumor cells producing 2HG: qHTS for the HT-1080-IDH1KD cell line | Potency, µM (highest dose often 46.1 µM), without a hit: at the highest dose activity, negative = toxicity, actives largely listed as cytotoxic | 2% of 360,000 active | HT-1080 IDH1 knockdown viability, ATP luminescence, 48 h;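 also: potency is read from the fitted curve at half-maximal effect; 0% = DMSO wells and -100% = cell-free medium wells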
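Knockdown cells (IDH1KD HT-1080) received compounds 2 h after plating at 750 cells/well and were kept 48 h at 37 °C in 5% FBS RPMI. A CellTiter-Glo luminescence read gave % activity for curve fitting.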
TDP1 cell CPT – qHTS for Inhibitors of human tyrosyl-DNA phosphodiesterase 1 (TDP1): qHTS in cells in presence of CPT; chicken DT40 Tdp1-/-;hTDP1 cells + 20 nM CPT, ATP luminescence, 48 h; Potency, µM (titrated, usually from 46.2 µM), for inactives: at the highest dose activity change, negative = growth inhibition, usual class: inhibitors; 12% of 420,000 active; AID 686979, 2013; also: potency is read from the fitted curve at half-maximal effect; nearly all actives have a fitted effect of over 55% in size
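Cell growth measured by CellTiter-Glo luminescence after a minimum 48 h, 37 C compound exposure with 20 nM CPT in Tdp1-knockout DT40 cells stably expressing hTDP1, seeded 400/well; qHTS titration format.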
ELG1 DNA repair – qHTS screen for small molecules that inhibit ELG1-dependent DNA repair in human embryonic kidney (HEK293T) cells expressing luciferase-tagged ELG1. HEK293T ELG1-luciferase reporter, luminescence, 16 h; DNA damage induced by 5-fluorouridine. Potency, µM (doses to about 46.1 µM), inactives show at the highest dose activity change, negative = inhibition, most hits filed as inhibitors. 2.3% of 330,000 active; also: potency is read from the fitted curve at half-maximal effect; nearly all actives have a fitted effect of over 55% in size
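Quantitative HTS, concentration-response format. 2,000 cells/well co-treated with 5-fluorouridine and compound, 16 hr in 5% CO2 at 37 °C; ONE-Glo luminescence read after 30 min.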
TDP1 cell noCPT – qHTS for Inhibitors of human tyrosyl-DNA phosphodiesterase 1 (TDP1): qHTS in cells in absence of CPT; DT40 Tdp1-/- hTDP1 cells, no CPT, ATP luminescence, 48 h; Potency, µM (doses to about 46.2 µM), inactives show at the highest dose activity change, negative = growth inhibition, hits mostly inhibitors; 15% of 420,000 active; also: potency is read from the fitted curve at half-maximal effect; nearly all actives have a fitted effect of over 55% in size
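A cellular qHTS used chicken DT40 cells lacking endogenous Tdp1 but carrying stably transfected human TDP1. Compounds were applied without camptothecin, and cell growth kinetics were judged by ATP-dependent luminescence after ≥48 hr.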
IL-1B inflam inh – qHTS for Inhibitors of Inflammasome Signaling: IL-1-beta AlphaLISA Primary Screen; THP-1 LPS/ATP IL-1B secretion, AlphaLISA, 16 h; stronger effect = lower value; activity change, % at 57.5 µM; 4.7% of 360,000 active; AID 743279, 2014; in the data active = activity change below about -50%; inconclusive = mostly about -30% to -49%
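THP-1 cells pretreated 1 hr with compounds (up to 57.5 uM final), then stimulated with LPS (250 ng/mL final) plus ATP (1.25 mM final); secreted IL-1B measured by AlphaLISA after 16 hr, decreased signal indicating inhibition.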
Numbers without * were called inactive. Most compounds without a hit are left out; they make up all but 19% or so of the library. Unless noted, calls follow the shape of the dose curve; as a rule, active = well fitted curve in the direction sought with a large enough effect; inconclusive = small, poorly fitted or top-dose-only effect, or another doubt; inactive = no such curve, though single readings can be large; an effect the other way counts as inactive or inconclusive. Unless noted, % is scaled to controls: 0 for no effect and ±100 for the full control effect.

What do the screens show for `O=C1CC(N2CCN(Cc3ccc4c(c3)OCO4)CC2)C(=O)N1c1cccc(Cl)c1` (configuration not stated)?
HT1080-NT tox: 8%; HT1080 IDH1KD tx: 2%; TDP1 cell CPT: -3%; ELG1 DNA repair: 4%; TDP1 cell noCPT: -6%; IL-1B inflam inh: 21

What do the screens show for `CCN(CC)S(=O)(=O)c1ccc(NC(=O)[C@H](CCSC)N2Cc3ccccc3C2=O)cc1`?
TDP1 cell CPT: inconclusive; TDP1 cell noCPT: 23µM*

Results for CN(CC/C=C1/c2ccccc2CSc2ccccc21)CCCO ?
HT1080-NT tox: -4%; HT1080 IDH1KD tx: -18%; TDP1 cell CPT: inconclusive; ELG1 DNA repair: -6%; TDP1 cell noCPT: inconclusive; IL-1B inflam inh: -58*

Results for CS(=O)(=O)c1ccc(S(=O)(=O)N2CCN(C(=O)C(O)c3ccccc3)CC2)cc1 (configuration not stated) ?
HT1080-NT tox: 22%; HT1080 IDH1KD tx: 9%; TDP1 cell CPT: -4%; TDP1 cell noCPT: 0%; IL-1B inflam inh: -2

Results for Cc1ccc2nc(N3CCC(C(=O)O)CC3)nc(-c3ccccc3)c2c1 ?
HT1080-NT tox: -4%; HT1080 IDH1KD tx: 3%; TDP1 cell CPT: -20%; ELG1 DNA repair: 14%; TDP1 cell noCPT: -28%; IL-1B inflam inh: 2

What do the screens show for `COc1ccc(/C(C)=N/NC(=O)CNC(=O)c2cccnc2)cc1`?
HT1080-NT tox: 10%; HT1080 IDH1KD tx: 11%; TDP1 cell CPT: 14%; ELG1 DNA repair: -12%; TDP1 cell noCPT: 0%; IL-1B inflam inh: 25

How did COc1ccc(N2Cc3cccc(C(=O)Nc4ccc(C(C)C)cc4)c3C2=O)cc1 do in these assays?
TDP1 cell CPT: -19%; TDP1 cell noCPT: -20%

How did CCOC(=O)c1ccc(CNC(=O)CSc2nc(NC(=O)c3ccccc3)c3c(C)c(C)oc3n2)cc1 do in these assays?
HT1080-NT tox: 5%; HT1080 IDH1KD tx: 14%; TDP1 cell CPT: -12%; ELG1 DNA repair: 15µM*; TDP1 cell noCPT: inconclusive; IL-1B inflam inh: 12

How did CC(OC(=O)c1ccc(Br)o1)C(=O)NCC1CCCCC1 (configuration not stated) do in these assays?
HT1080-NT tox: -2%; HT1080 IDH1KD tx: -1%; TDP1 cell CPT: 7%; ELG1 DNA repair: 1%; TDP1 cell noCPT: inconclusive; IL-1B inflam inh: 0

What do the screens show for `CCCCn1c(NCc2ccncc2)nc2ccccc21`?
HT1080-NT tox: 0%; HT1080 IDH1KD tx: 10%; TDP1 cell CPT: -15%; ELG1 DNA repair: 18%; TDP1 cell noCPT: -17%; IL-1B inflam inh: -1

What do the screens show for `Cc1cccn2c(=O)c(C=O)c(Cl)nc12`?
HT1080-NT tox: inconclusive; HT1080 IDH1KD tx: inconclusive; TDP1 cell CPT: 2.6µM*; ELG1 DNA repair: inconclusive; TDP1 cell noCPT: 2.3µM*; IL-1B inflam inh: -96*

What do the screens show for `Cc1cc(C)n(CC(=O)N/N=C/c2cc([N+](=O)[O-])ccc2O)n1`?
HT1080-NT tox: inconclusive; HT1080 IDH1KD tx: inconclusive; TDP1 cell CPT: 21µM*; ELG1 DNA repair: inconclusive; TDP1 cell noCPT: 15µM*; IL-1B inflam inh: 101

Results for O=C(CCc1nc2ccccc2c(=O)[nH]1)NCc1cccc(Cl)c1 ?
HT1080-NT tox: 21µM*; HT1080 IDH1KD tx: inconclusive; TDP1 cell CPT: 21µM*; ELG1 DNA repair: -5%; TDP1 cell noCPT: 23µM*; IL-1B inflam inh: 44

How did CCN(c1cccc(C)c1)S(=O)(=O)c1ccc2c(c1)N(C(C)=O)CCS2 do in these assays?
HT1080-NT tox: 3%; HT1080 IDH1KD tx: -4%; TDP1 cell CPT: inconclusive; ELG1 DNA repair: 5%; TDP1 cell noCPT: -19%; IL-1B inflam inh: 51

Results for COc1ccc(N2CCN(C(CNC(=O)C(=O)NCCc3ccccc3)c3cccnc3)CC2)cc1 (configuration not stated) ?
TDP1 cell CPT: 15µM*; TDP1 cell noCPT: 16µM*

Results for CCOc1ccc(/C=C/C(=O)Nc2ccc3nc(N(CC)CC)cc(C)c3c2)cc1OC ?
TDP1 cell CPT: 5.2µM*; TDP1 cell noCPT: 10µM*

Results for COc1ccc(Oc2c(C(F)(F)F)oc3cc(OCC(=O)O)ccc3c2=O)cc1 ?
HT1080-NT tox: 3%; HT1080 IDH1KD tx: -1%; TDP1 cell CPT: -4%; ELG1 DNA repair: 2%; TDP1 cell noCPT: 9%; IL-1B inflam inh: -2

Results for COc1cc2c(cc1OC)CN(C(=O)c1ccc(OC)c([N+](=O)[O-])c1)CC2 ?
HT1080-NT tox: 5%; HT1080 IDH1KD tx: 0%; TDP1 cell CPT: -17%; ELG1 DNA repair: -5%; TDP1 cell noCPT: inconclusive; IL-1B inflam inh: -2

What do the screens show for `Cc1ccc(CNC(=O)COc2ccc(S(=O)(=O)N3CCOCC3)cc2)cc1`?
HT1080-NT tox: 16%; HT1080 IDH1KD tx: 16%; TDP1 cell CPT: 9%; ELG1 DNA repair: 13%; TDP1 cell noCPT: -17%; IL-1B inflam inh: -3

Results for COc1ccc(OC)c(CNC(=O)Cn2nc(C)c3nn(-c4ccc(Cl)cc4)c(C)c3c2=O)c1 ?
TDP1 cell CPT: 23µM*; TDP1 cell noCPT: 18µM*

How did NC(=O)c1ccccc1NC(=O)c1ccccc1Cl do in these assays?
HT1080-NT tox: 1%; HT1080 IDH1KD tx: -3%; TDP1 cell CPT: 0%; ELG1 DNA repair: 15%; TDP1 cell noCPT: inconclusive; IL-1B inflam inh: -2
